Structures are written as SMILES.

Albumin (Bos taurus), sequence (P02769 whole entry, looked up): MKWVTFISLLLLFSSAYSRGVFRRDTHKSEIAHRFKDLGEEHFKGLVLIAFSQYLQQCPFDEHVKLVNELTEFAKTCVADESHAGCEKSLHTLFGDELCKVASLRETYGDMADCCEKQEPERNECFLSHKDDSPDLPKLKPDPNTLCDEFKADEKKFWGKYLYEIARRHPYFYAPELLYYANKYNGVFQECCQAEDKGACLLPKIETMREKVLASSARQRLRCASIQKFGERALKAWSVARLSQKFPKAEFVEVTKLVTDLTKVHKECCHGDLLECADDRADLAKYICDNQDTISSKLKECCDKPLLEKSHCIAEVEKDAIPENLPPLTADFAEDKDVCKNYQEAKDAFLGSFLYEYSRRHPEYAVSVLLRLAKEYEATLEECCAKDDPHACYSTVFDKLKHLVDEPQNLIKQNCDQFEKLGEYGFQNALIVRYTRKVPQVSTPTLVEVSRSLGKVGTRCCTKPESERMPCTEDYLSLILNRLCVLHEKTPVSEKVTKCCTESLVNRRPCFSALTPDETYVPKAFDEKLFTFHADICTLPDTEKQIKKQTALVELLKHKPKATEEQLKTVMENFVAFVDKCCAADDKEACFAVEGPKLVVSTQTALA

The assay addresses Albumin (Bos taurus) (UniProt P02769). The assay is described as follows: bovine serum albumin binders on microarray, profiling panel, artefact control for SMM control protein annotation, biochemical, small-molecule microarray, Alexa647 label, 635/667 nm fluorescence (AID 1118).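 Also: score merges 667 nm emission intensity and signal-to-noise per printed compound spot.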 The conditions noted are these: BSA-A647 binding, fluorescence 635 nm, higher = more signal.
As for `O=[N+]([O-])c1ccc(C[n+]2ccc3ccc(O)cc3c2)o1`, the composite z-score came to 0.895.

In turn, `O=C1O[C@@H](c2ccccc2)[C@@H](c2ccccc2)N2[C@@H](c3ccccc3OCCO)[C@]3(C(=O)Nc4ccc(C#CC5=CCCCC5)cc43)[C@@H](C(=O)O)[C@H]12` returned a composite z-score of 0.664.

`CCC#CCN(Cc1ccccc1Br)[C@H](/C=C/c1ccccc1)[C@@H](O)Cc1ccccc1` showed a composite z-score of -0.904.

Consider `COCCOC(=O)N1C(=O)[C@@]2(c3cc(C#CC4(O)CCCCCC4)ccc31)[C@H](C(=O)N1CCCCCCC1)[C@H]1C(=O)O[C@H](c3ccccc3)[C@H](c3ccccc3)N1[C@@H]2c1ccc(O)cc1`, for which the composite z-score was -0.653.

For `C[N+](C)(C)CCCCNC(=O)[C@@H]1C[C@@H]2C(=O)N3CCC[C@H]3C(=O)N2[C@@H]1c1cccc(OCCO)c1`, the composite z-score was -0.486.

`C=CCN1C(=O)[C@]2(O[C@H](CCn3cc(CCO)nn3)[C@@H]([Si](C)(C)c3ccc(OC)cc3)[C@@H]2C)c2cc(NC(=O)c3ccc(OC)cc3)ccc21` had a composite z-score of 0.0645.

`CO[C@H]1COC(=O)[C@@H](Cc2ccccc2)NC(=O)[C@@H](C)COC(=O)CC=C[C@@H]1C` gave a composite z-score of -1.03.

`O=C1C2C=CC(C(O)c3ccccc3)N(n3cnnc3)C2C(=O)N1Cc1ccccc1` (configuration not stated) had a composite z-score of 0.878.

In turn, `C=C(COC)/C(=C/C[C@@H](OC(=O)c1ccncc1)c1ccc(OCCO)cc1)c1cc(C(=O)OC)ccc1OC` came in with a composite z-score of 0.655.

For `O=C1C[C@@](C(=O)NCCN2CCOCC2)(c2ccc([N+](=O)[O-])cc2)[C@@H](c2ccc(CO)cc2)N1C1CCCCC1`, the composite z-score is -0.218.

As to `COc1ccc(NN2C(C(O)c3cc(OC)c(OC)c(OC)c3)C=CC3C(=O)N(C4CCCCC4)C(=O)C32)cc1` (configuration not stated), the composite z-score turned out to be 1.02.

Turning to `C=C(C)[C@@H]1CC=C(C(O)C2C=CC3C(=O)NC(=O)C3N2Nc2ccccn2)CC1` (some centres not stated), the composite z-score was -0.27.

In the case of `O=C1OCCC/C=C\[C@H]2OC34C=CCN(CCN5CCOCC5)C(=O)[C@H]3N(CCCCCO)C(=O)[C@@H]4C12` (some centres not stated), the composite z-score was -1.22.

In turn, `NC(=O)NCC#Cc1ccc2c(c1)[C@]1(C(=O)N2)[C@H](C(N)=O)[C@H]2C(=O)O[C@H](c3ccccc3)[C@H](c3ccccc3)N2[C@@H]1c1ccccc1OCCO` registered a composite z-score of 0.284.

`COc1ccc([Si](C)(C)[C@H]2[C@H](CCO)O[C@@]3(C(=O)N(Cc4ccccc4)c4ccc(N5C(=O)c6cccc7cccc5c67)cc43)[C@@H]2C)cc1` had a composite z-score of 0.151.

Take `CN(C)c1ccc(C(O)C2C=CC3C(=O)NC(=O)C3N2Nc2ccc(Cl)cc2Cl)cc1` (configuration not stated): the composite z-score was found to be 0.667.

For `COC(=O)C(CC#Cc1ccc2c(c1)[C@]1(C(=O)N2)[C@H](C(=O)N2CCCCCCC2)[C@H]2C(=O)O[C@H](c3ccccc3)[C@H](c3ccccc3)N2[C@@H]1c1ccc(O)cc1)C(=O)OC`, the composite z-score is -0.264.

Compound `C=CCNC(=O)[C@@H]1[C@H]2C(=O)O[C@H](c3ccccc3)[C@H](c3ccccc3)N2[C@H](c2ccc(OCCO)cc2)[C@@]12C(=O)N(C(=O)OCCOC)c1ccc(C#CC3(O)CCCCCC3)cc12` came in with a composite z-score of 0.801.

For the compound `CC(C)[Si]1(C(C)C)O[C@@H](c2ccccc2)c2cc(C3CC3)nc(-c3ccc(Oc4ccccc4)cc3)c21`, the composite z-score was -1.01.

As to `[N-]=[N+]=NCc1ccccc1C[C@]1(C(=O)N2CCCCC2)N=C(c2ccc(OCCCO)cc2)O[C@H]1c1ccccc1CN=[N+]=[N-]`, the composite z-score was 0.899.

`Cc1ccc(N2C(=O)c3ccccc3[C@@H](C(=O)NCC(F)(F)F)[C@@H]2c2ccc(CO)cc2)nc1`: the composite z-score is -0.0791.

On to `CC(C)N1CC=CC23O[C@@H]4/C=C\CCCOC(=O)C4[C@H]2C(=O)N(CCO)[C@@H]3C1=O` (some centres not stated), for which the composite z-score worked out at 0.767.

Compound `O=C(NCC(F)(F)F)[C@@H]1c2ccccc2C(=O)N(Cc2ccccc2Cl)[C@H]1c1ccc(CO)cc1` showed a composite z-score of -0.288.

Regarding `C=CCNC(=O)[C@H]1[C@@H]2C(=O)O[C@@H](c3ccccc3)[C@@H](c3ccccc3)N2[C@@H](c2ccccc2OCCO)[C@]12C(=O)N(C(=O)OCCOC)c1ccc(C#CCC(C(=O)OC)C(=O)OC)cc12`, the composite z-score came out at 0.255.

In the case of `C[C@@H]1C=CCC(=O)OC[C@H]2O[C@@H](C=C[C@@H]2O)[C@H](C)C=CCC(=O)OC[C@H]2O[C@H]1C=C[C@@H]2O`, the composite z-score is -0.581.

Take `Cc1ccc(S[C@]2(C(=O)NCCN3CCOCC3)CC(=O)N(C3Cc4ccccc4C3)[C@@H]2c2ccc(CO)cc2I)cc1`: the composite z-score came out at 0.545.

Turning to `CC(C)CNC(=O)[C@@]1(C)c2ccccc2C(=O)N(Cc2ccc(OC(F)(F)F)cc2)[C@H]1c1ccc(CO)cc1`, the composite z-score was -0.2.
